Results on seven molecules are retold here after PubChem BioAssay (EPA / NIEHS).

Active and inactive are the calls of the source. How the source made its calls: active means hit-call score of the fitted dose curve at least 0.9, where 1 is the maximum; inactive means score below 0.9.

Assay [1] can be described thus: ATG_GRE_CIS: Attagene CIS-FACTORIAL HepG2 Assay for human Glucocorticoid Response Elements (GRE) (AID 2282947). To be noted: HepG2 GRE cis-reporter, Attagene multiplex mRNA; actives raise or lower the signal. The method, boiled down:
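Reporter transcripts read by RT-PCR with capillary electrophoresis fluorescence after a 24 h chemical exposure of HepG2 cells transiently transfected with multiple cis-element reporter units. Gain or loss fitted against DMSO.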

Assay [2] is described as follows: ATG_ISRE_CIS: Attagene CIS-FACTORIAL HepG2 Assay for human Interferon Regulatory Factor 1 (IRF1) binding to an Interferon-Stimulated Response Element (ISRE) (AID 2282948). To be noted: HepG2 ISRE cis-reporter (Attagene), mRNA transcription readout; actives raise or lower the signal. A digest of the protocol: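 Endogenous transcription factor activity read as reporter transcript abundance via RT-PCR and capillary electrophoresis. HepG2 cells transiently transfected, 24 h chemical exposure. Gain or loss fitted against DMSO baseline.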

A short description of assay [3]: ATG_M_32_CIS: Attagene CIS-FACTORIAL HepG2 Assay for M32 Transcription Factor (Internal Marker) (AID 2282949).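 Further: background control marker of the multiplexed CIS panel rather than a real target.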 To be noted: HepG2 Attagene cis-factorial M32 reporter, mRNA; actives raise or lower the signal. A digest of the protocol:
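HepG2 transfectants (cis-regulated reporter transcription units) dosed 24 h. Reporter mRNA by RT-PCR plus CE, analysed as gain or loss relative to DMSO.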

Assay [4] is described as follows: ATG_M_06_CIS: Attagene CIS-FACTORIAL HepG2 Assay for M06 Transcription Factor (Internal Marker) (AID 2282950). The conditions noted are these: HepG2 Attagene CIS-FACTORIAL M06 internal marker reporter; actives raise or lower the signal. A digest of the protocol:
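Measured 24 h post-dosing in transiently transfected HepG2 cells, this internal-marker endpoint reports reporter mRNA via RT-PCR with fluorescent primer extension and capillary electrophoresis. DMSO served as negative control and baseline for bidirectional fitting.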

The target in assay [5] is Hypoxia-inducible factor 1-alpha (Homo sapiens) (UniProt Q16665). Description: ATG_HIF1a_CIS: Attagene CIS-FACTORIAL HepG2 Assay for human Hypoxia Inducible Factor 1 (HIF1A) (AID 2282951). To be noted: HepG2 Attagene cis-factorial HIF1a reporter transcription; actives raise or lower the signal. A digest of the protocol:
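Dosed 24 h, transfected HepG2 cells yielded total RNA whose reporter transcripts were RT-PCR-amplified and sized by capillary electrophoresis using fluorescent labelling; DMSO defined baseline, with gain and loss of signal both fitted.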

Assay [6] concerns the target Hepatocyte nuclear factor 6 (Homo sapiens) (UniProt Q9UBC0). The assay is described as follows: ATG_HNF6_CIS: Attagene CIS-FACTORIAL HepG2 Assay for human Hepatocyte Nuclear Factor 6 (HNF6) (AID 2282952). The conditions noted are these: HepG2 Attagene cis-factorial HNF6 reporter transcription; actives raise or lower the signal. A digest of the protocol: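 First, HepG2 cells were transfected with the multiplexed cis reporter library and dosed with chemical for 24 h. Next, RNA was reverse-transcribed, PCR-amplified and fluorescently labelled. Finally, HpaI-digested fragments were read by capillary electrophoresis.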

The target of assay [7] is Heat shock factor protein 1 (Homo sapiens) (UniProt Q00613). Description: ATG_HSE_CIS: Attagene CIS-FACTORIAL HepG2 Assay for human Heat Shock Transcription Factor 1 (HSE) (AID 2282953). The conditions noted are these: HepG2 HSE cis-reporter, Attagene RNA transcription; actives raise or lower the signal. A digest of the protocol: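 Reporter mRNA induction in HepG2 is measured 24 h after dosing, using transiently transfected multiplexed cis-regulated reporter units. Signal comes from capillary electrophoresis of labelled RT-PCR products, with DMSO as negative control.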

A short description of assay [8]: ATG_MRE_CIS: Attagene CIS-FACTORIAL HepG2 Assay for human Metal Responsive Element (MRE) (AID 2282954). The conditions noted are these: HepG2 MRE cis-reporter transcription, Attagene multiplex; actives raise or lower the signal. A digest of the protocol: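 Endogenous MRE-dependent transcription read as reporter mRNA in transiently transfected human HepG2 cells at 24 h. RNA reverse-transcribed, PCR-amplified, labelled and resolved by capillary electrophoresis; gain or loss relative to DMSO.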

In assay [9] the target is Paired box protein Pax-6 (Homo sapiens) (UniProt P26367). Description: ATG_Pax6_CIS: Attagene CIS-FACTORIAL HepG2 Assay for human Paired Box 6 (PAX6) (AID 2282956). The conditions noted are these: HepG2 CIS-FACTORIAL PAX6 reporter transcription, RNA readout; actives raise or lower the signal. The method, boiled down:
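Read-out is reporter transcript level, measured by RT-PCR with fluorescent primer extension and capillary electrophoresis after 24 h dosing of transfected HepG2 cells. Activity in either direction fitted relative to DMSO control.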

Assay [10] in a line: ATG_PXRE_CIS: Attagene CIS-FACTORIAL HepG2 Assay for human Pregnane X Receptor Element (PXRE) (AID 2282957). To be noted: HepG2 Attagene CIS-FACTORIAL PXRE reporter, mRNA; actives raise or lower the signal. A digest of the protocol: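 After a 24 h chemical incubation, total RNA from transfected HepG2 cells was reverse-transcribed and reporter cDNA amplified, FAM-labeled, HpaI-digested and sized by capillary electrophoresis. DMSO served as baseline for bidirectional curve fitting.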

A short description of assay [11]: ATG_PPRE_CIS: Attagene CIS-FACTORIAL HepG2 Assay for human Peroxisome Proliferator-activated Response Element (PPRE) (AID 2282958). The conditions noted are these: HepG2 PPRE cis-element reporter, Attagene transcription factor profiling; actives raise or lower the signal. A digest of the protocol: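 Measured endpoint: PPRE-controlled reporter mRNA, detected by RT-PCR and capillary electrophoresis fluorescence, from transiently transfected HepG2 cells 24 h after dosing. Curves fitted in both directions using DMSO baseline.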

Assay [12] is described as follows: ATG_Sox_CIS: Attagene CIS-FACTORIAL HepG2 Assay for human SRY-box transcription factor (SOX) (AID 2282960). The conditions noted are these: HepG2 Attagene cis-factorial SOX reporter, mRNA; actives raise or lower the signal. A digest of the protocol:
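Gain- or loss-of-signal endpoint, fitted bidirectionally with DMSO as negative control. Based on reporter mRNA from transfected HepG2 cells harvested 24 h post-treatment and quantified via RT-PCR and capillary electrophoresis.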

Assay [13] addresses Transcription factor Sp1 (Homo sapiens) (UniProt P08047). The assay is described as follows: ATG_Sp1_CIS: Attagene CIS-FACTORIAL HepG2 Assay for human Specificity Protein 1 (Sp1) (AID 2282961). To be noted: HepG2 Sp1 cis-reporter transcription, actives raise or lower the signal. A digest of the protocol: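 Endpoint reflects endogenous Sp1 transcriptional activity, not an exogenous fusion protein: HepG2 cells with transfected cis-regulated reporters, 24 h dosing, RT-PCR/capillary electrophoresis mRNA read-out, DMSO-normalised bidirectional fit.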

Assay [14] in a line: ATG_SREBP_CIS: Attagene CIS-FACTORIAL HepG2 Assay for human Sterol Regulatory Element Binding (SREBP) (AID 2282962). To be noted: HepG2 Attagene cis-factorial SREBP reporter, mRNA; actives raise or lower the signal. The method, boiled down: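 Endogenous SREBP activity read as cis-element-driven reporter transcript in transiently transfected HepG2, 24 h post-dosing; quantified via RT-PCR plus capillary electrophoresis of fluorescent fragments. Gain or loss of signal fitted relative to DMSO baseline.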

Assay [15] has as its target Signal transducer and activator of transcription 3 (Homo sapiens) (UniProt P40763). Description: ATG_STAT3_CIS: Attagene CIS-FACTORIAL HepG2 Assay for human Signal Transducer and Activator of Transcription 3 (STAT3) (AID 2282963). The conditions noted are these: HepG2, Attagene cis-factorial STAT3 reporter transcription; actives raise or lower the signal. A digest of the protocol:
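Readout is reporter transcript quantified by RT-PCR and capillary electrophoresis, with 6-FAM primer extension and HpaI digestion. Total RNA is taken 24 h after dosing transiently transfected HepG2 carrying cis-regulated reporter units. Bidirectional fit against DMSO.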

Assay [16] can be described thus: ATG_TA_CIS: Attagene CIS-FACTORIAL HepG2 Assay for human TA Basal Promoter (AID 2282964). The conditions noted are these: HepG2 Attagene CIS-factorial TA basal promoter reporter; actives raise or lower the signal. A digest of the protocol:
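Cis-factorial format in HepG2: reporters report endogenous factors, not chimeric Gal4 fusions. After 24 h treatment, reporter transcripts were measured by RT-PCR-capillary electrophoresis fluorescence, analysed bidirectionally versus DMSO.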

Assay [17] in a line: ATG_TCF_b_cat_CIS: Attagene CIS-FACTORIAL HepG2 Assay for human T-Cell-Factor with beta-catenin (TCF/b-cat) (AID 2282965). To be noted: HepG2 TCF/beta-catenin cis-reporter transcription, actives raise or lower the signal. A digest of the protocol: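 Endogenous TCF/LEF activity read as reporter transcript level via RT-PCR and capillary electrophoresis fluorescence in transfected HepG2, 24 h exposure; gain or loss of signal fitted against DMSO controls.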

A short description of assay [18]: ATG_PBREM_CIS: Attagene CIS-FACTORIAL HepG2 Assay for human Phenobarbital-responsive Enhancer Module (PBREM) (AID 2282955). To be noted: HepG2 PBREM cis-reporter, Attagene multiplexed transcription; actives raise or lower the signal. The method, boiled down:
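Transfected liver-derived HepG2 cells exposed 24 h; PBREM reporter transcript quantified via RT-PCR and capillary electrophoresis, with activity in either direction referenced to DMSO.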

A short description of assay [19]: ATG_RORE_CIS: Attagene CIS-FACTORIAL HepG2 Assay for human RAR-related Orphan Receptor Element (RORE) (AID 2282959). The conditions noted are these: HepG2 Attagene cis-factorial RORE reporter, mRNA; actives raise or lower the signal. The method, boiled down: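 Transiently transfected HepG2 reporter cells were treated 24 h. Reporter transcripts were detected by RT-PCR and capillary electrophoresis, with bidirectional fitting against DMSO.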

For assay [20], the target named is Bile acid receptor (Homo sapiens) (UniProt Q96RI1). Description: ATG_IR1_CIS: Attagene CIS-FACTORIAL HepG2 Assay for human Nuclear Receptor Subfamily 1 Group H Member 4 (NR1H4), IR1 submotif (AID 2282946). To be noted: IR1 reporter transcription, actives raise or lower the signal. The method, boiled down:
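HepG2 cells transiently transfected with multiplexed cis-element reporter units read endogenous transcription factor activity. After 24 h compound exposure, reporter mRNA was quantified by RT-PCR, fluorescent labelling, HpaI digestion and capillary electrophoresis; bidirectional fitting versus DMSO baseline.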

Paired box protein Pax-6 (Homo sapiens), sequence (P26367 whole entry, looked up): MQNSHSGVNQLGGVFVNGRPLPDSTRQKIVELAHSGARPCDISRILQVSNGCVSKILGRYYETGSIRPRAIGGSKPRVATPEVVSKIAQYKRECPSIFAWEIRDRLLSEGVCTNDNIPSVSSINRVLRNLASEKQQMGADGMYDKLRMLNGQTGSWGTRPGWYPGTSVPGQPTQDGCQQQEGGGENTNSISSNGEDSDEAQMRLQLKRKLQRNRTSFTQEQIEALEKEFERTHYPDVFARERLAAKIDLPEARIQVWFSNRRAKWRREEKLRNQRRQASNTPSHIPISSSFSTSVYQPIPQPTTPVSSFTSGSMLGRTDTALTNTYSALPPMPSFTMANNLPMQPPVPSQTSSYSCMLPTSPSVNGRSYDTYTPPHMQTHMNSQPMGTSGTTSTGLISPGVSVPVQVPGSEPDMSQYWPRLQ
Transcription factor Sp1 (Homo sapiens), sequence (P08047 whole entry, looked up, the tested form may be a part): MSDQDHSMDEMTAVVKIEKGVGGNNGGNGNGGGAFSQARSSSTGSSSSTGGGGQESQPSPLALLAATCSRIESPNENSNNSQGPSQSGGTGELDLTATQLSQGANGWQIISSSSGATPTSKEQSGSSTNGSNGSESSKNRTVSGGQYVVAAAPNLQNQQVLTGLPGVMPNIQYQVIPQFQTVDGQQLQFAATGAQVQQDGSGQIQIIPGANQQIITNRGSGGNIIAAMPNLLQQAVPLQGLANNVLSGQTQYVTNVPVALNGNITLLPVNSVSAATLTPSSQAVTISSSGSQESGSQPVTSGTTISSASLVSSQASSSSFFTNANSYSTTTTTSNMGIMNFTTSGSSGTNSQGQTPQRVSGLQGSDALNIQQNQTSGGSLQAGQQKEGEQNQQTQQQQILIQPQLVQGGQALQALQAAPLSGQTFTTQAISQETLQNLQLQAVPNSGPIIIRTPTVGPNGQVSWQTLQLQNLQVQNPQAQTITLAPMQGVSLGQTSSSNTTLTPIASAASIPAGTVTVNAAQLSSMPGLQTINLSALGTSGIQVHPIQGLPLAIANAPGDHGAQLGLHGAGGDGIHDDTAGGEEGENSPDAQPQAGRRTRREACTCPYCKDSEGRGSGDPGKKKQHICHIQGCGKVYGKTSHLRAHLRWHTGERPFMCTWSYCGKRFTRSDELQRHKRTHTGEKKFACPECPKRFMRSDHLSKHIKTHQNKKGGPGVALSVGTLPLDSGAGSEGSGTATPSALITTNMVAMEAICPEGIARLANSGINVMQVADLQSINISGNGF
Hepatocyte nuclear factor 6 (Homo sapiens), sequence (Q9UBC0 whole entry, looked up, the tested form may be a part): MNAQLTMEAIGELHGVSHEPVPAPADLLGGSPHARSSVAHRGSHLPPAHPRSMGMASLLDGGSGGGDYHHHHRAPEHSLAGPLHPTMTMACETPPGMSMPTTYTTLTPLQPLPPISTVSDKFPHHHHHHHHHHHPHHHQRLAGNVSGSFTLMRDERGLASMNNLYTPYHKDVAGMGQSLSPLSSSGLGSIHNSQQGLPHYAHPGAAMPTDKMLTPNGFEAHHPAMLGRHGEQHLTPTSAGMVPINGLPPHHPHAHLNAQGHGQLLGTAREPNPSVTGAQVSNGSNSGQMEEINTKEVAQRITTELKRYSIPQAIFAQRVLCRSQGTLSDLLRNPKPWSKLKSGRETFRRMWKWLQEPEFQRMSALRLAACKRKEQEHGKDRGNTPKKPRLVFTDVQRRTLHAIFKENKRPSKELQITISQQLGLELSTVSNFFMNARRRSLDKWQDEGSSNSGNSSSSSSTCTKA
Bile acid receptor (Homo sapiens), sequence (Q96RI1 whole entry, looked up): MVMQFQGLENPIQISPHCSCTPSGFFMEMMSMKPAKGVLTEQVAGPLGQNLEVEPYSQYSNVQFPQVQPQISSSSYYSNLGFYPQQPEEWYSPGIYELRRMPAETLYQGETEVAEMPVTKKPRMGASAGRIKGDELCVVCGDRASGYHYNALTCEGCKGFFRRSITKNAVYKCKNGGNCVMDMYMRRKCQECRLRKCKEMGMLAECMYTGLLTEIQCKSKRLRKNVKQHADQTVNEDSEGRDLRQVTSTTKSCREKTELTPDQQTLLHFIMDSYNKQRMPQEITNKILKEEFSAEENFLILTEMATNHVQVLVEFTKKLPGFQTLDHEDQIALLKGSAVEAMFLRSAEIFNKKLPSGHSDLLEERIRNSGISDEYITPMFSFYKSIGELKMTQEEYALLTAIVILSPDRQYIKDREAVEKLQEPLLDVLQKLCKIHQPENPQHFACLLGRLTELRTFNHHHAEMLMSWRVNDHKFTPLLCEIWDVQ
Heat shock factor protein 1 (Homo sapiens), sequence (Q00613 whole entry, looked up): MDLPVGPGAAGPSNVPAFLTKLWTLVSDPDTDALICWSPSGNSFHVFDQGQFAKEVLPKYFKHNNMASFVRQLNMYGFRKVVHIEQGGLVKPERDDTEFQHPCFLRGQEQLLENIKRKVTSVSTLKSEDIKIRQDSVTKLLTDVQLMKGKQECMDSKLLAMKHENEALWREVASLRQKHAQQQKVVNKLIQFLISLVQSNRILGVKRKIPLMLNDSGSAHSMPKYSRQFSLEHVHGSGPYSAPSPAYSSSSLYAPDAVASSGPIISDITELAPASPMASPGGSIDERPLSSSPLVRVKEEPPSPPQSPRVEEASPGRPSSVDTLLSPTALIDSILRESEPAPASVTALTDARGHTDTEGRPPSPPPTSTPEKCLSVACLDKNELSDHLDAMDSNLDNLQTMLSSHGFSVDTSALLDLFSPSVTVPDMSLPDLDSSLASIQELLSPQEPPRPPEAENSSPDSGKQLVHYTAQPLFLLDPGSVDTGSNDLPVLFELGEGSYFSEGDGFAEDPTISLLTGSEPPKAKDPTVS
Hypoxia-inducible factor 1-alpha (Homo sapiens), sequence (Q16665 whole entry, looked up): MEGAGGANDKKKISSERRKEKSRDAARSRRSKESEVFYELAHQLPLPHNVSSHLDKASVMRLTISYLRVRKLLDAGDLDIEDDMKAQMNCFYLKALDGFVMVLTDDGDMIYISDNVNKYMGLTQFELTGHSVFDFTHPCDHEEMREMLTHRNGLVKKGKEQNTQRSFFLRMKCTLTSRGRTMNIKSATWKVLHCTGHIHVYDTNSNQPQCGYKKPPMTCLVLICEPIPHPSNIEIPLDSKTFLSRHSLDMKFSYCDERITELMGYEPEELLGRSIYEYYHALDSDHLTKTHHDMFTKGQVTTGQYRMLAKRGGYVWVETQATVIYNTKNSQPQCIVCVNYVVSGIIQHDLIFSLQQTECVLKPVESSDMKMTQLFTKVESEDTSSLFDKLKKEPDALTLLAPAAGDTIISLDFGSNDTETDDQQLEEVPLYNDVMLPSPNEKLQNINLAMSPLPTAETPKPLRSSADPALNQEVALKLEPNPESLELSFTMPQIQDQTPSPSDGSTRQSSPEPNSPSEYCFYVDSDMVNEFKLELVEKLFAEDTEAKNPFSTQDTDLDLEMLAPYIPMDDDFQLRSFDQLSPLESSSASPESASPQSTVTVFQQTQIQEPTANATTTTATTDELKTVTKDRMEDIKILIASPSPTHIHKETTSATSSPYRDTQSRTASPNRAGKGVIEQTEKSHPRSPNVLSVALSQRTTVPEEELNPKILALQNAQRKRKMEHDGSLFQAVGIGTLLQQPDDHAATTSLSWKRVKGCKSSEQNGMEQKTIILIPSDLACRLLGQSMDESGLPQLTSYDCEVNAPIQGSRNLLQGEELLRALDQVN
Signal transducer and activator of transcription 3 (Homo sapiens), sequence (P40763 whole entry, looked up): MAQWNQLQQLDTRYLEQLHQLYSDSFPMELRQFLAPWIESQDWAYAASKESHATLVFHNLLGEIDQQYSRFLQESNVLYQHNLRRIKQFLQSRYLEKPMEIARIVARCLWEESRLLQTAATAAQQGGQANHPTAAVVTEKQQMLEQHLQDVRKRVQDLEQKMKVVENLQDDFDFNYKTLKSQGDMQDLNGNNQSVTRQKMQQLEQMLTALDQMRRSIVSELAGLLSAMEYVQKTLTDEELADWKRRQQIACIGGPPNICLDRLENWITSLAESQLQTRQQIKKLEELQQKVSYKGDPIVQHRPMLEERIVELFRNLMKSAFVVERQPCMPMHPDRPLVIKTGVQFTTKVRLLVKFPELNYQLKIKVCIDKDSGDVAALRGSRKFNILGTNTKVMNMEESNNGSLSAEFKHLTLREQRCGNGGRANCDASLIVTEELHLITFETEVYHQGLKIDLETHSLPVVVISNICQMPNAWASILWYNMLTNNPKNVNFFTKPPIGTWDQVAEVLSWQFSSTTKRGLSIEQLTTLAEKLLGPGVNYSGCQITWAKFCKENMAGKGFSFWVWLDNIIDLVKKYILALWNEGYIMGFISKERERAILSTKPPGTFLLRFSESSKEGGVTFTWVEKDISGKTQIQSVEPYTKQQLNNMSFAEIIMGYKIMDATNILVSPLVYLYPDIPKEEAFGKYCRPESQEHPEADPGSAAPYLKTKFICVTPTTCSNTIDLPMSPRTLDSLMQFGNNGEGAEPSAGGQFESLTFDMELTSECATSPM

On to `O=C(Oc1ccc(Br)cc1)N1CCN2CCC1CC2`, for which the call in assay [1], in assay [2], in assay [3], in [4], in assay [6] and in [7] was inactive. Moreover, the outcome in [8], in assay [9], in assay [11], in assay [12], in assay [13] and in [14] was inactive. For the same molecule, the molecule was called inactive in [15] and in assay [16]. Further, the figures for the AC50 in [5], in assay [10] and in [17] were 34.6 µM (active), 26 µM (active) and 43.3 µM (active), respectively.

On to `CO[C@@H]1[C@H](OC(=O)NC(=O)CCl)CC[C@]2(CO2)[C@H]1[C@@]1(C)O[C@@H]1CC=C(C)C`, for which the molecule was classed as inactive in assay [1], in assay [2], in [3], in assay [4], in assay [5] and in [6]. Moreover, the outcome in [7], in [8], in assay [18], in [19], in assay [12] and in assay [13] was inactive. Further, the molecule was classed as inactive in assay [14] and in [16]. For the same molecule, the AC50 in [10] is 0.293 µM (active); in assay [17], 39.5 µM (active).

Turning to `CS(=O)(=O)NC(=O)c1cc(Oc2ccc(C(F)(F)F)cc2Cl)ccc1[N+](=O)[O-]`, the outcome in assay [20], in assay [2], in assay [3], in [5], in [6] and in [7] was inactive. Further, the molecule was classed as inactive in assay [8], in assay [18], in assay [9], in [19], in assay [12] and in assay [13]. Moreover, the call in assay [14], in assay [16] and in assay [17] was inactive. Also, the AC50 in assay [10] is 8.23 µM (active).

In the case of `ClC1=C(Cl)C2(Cl)C3C(Cl)C=CC3C1(Cl)C2(Cl)Cl` (stereo not given), the molecule was called inactive in [1], in assay [2], in assay [3], in [4], in [5] and in [6]. Further, the molecule was called inactive in [7], in assay [18], in [11], in assay [19], in assay [12] and in [14]. The molecule was called inactive in assay [16] and in [17]. In addition, the AC50 in assay [8] is 127 µM (active); in assay [10], 7.47 µM (active); in assay [13] it was 168 µM (active).

As to `Clc1ccc(C(c2ccc(Cl)cc2)C(Cl)(Cl)Cl)cc1`, the call in assay [20], in [1], in assay [3], in assay [5], in assay [6] and in [7] was inactive. Further, the result in assay [19], in [12], in [14], in [16] and in [17] was inactive. In addition, the AC50 is 62.2 µM (active) in [2], 100 µM (active) in assay [8], 4.13 µM (active) in assay [10] and 100 µM (active) in assay [13].

With `C1=Cc2cccc3cccc1c23`, the molecule was called inactive in assay [1], in assay [2], in assay [3], in assay [4], in [5] and in assay [6]. Also, the call in assay [7], in assay [8], in [18], in assay [9], in [19] and in assay [12] was inactive. For the same molecule, the molecule was called inactive in [13], in assay [14], in [16] and in [17]. The half-maximal activity concentration (AC50) in assay [10] is 16.2 µM (active).

As to `CC(C)N(Cc1ccccc1)C(=O)C(C)(C)C`, the outcome in assay [20], in [2], in assay [3], in assay [5], in assay [6] and in assay [7] was inactive. The molecule was called inactive in assay [8], in [18], in assay [9], in assay [11], in assay [19] and in assay [12]. For the same molecule, the outcome in [13], in assay [14], in assay [16] and in [17] was inactive. Also, in assay [10], the AC50 is 1.24 µM (active).
